MARV entry inh = inhibitors of Marburg virus binding or cell entry; 300,000 tested, 1.8% active; Potency, µM (highest dose often 37.8 µM), for inactives: at the top dose activity change, negative = inhibition, usual class: inhibitors; Marburg virus pseudotyped entry inhibition, cell reporter; AID 540276; calls by dose curve; tested in HEK293 cells; note: potency is the fitted concentration of half-maximal effect
HCMV inh = inhibitors of human cytomegalovirus; 410,000 tested, 4.5% active; HFF cells, HCMV-luciferase reporter, 72 h; stronger effect = lower value; activity change, negative = inhibition, % at 57.5 µM; in the data active = activity change below about -60%; inconclusive = no clear call, values can overlap the other calls; inactive = above about -39%
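Steps: HFFs plated, 16 h 37C; compounds added; HCMV-luciferase added to MOI 1 PFU/cell; 72 h 37C; OneGlo reagent, 5 min room temperature; luminescence read, normalized to controls.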
HCV inhibitor = inhibitors of hepatitis C virus infection. AID 651820. Huh7.5.1 HCVcc-Cre infection, luciferase reporter, 44 h. Potency, µM (series often up to 41.8 µM), inactives show at the top dose activity change, negative = inhibition, usual class: inhibitors. 340,000 tested, 3.4% active; note: potency is the fitted concentration of half-maximal effect
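After 44 h co-culture of compound, cells and HCVcc-Cre (~0.5 moi), substrate is added for 15 min at room temperature and luciferase measured over 15 sec. Cells were seeded at 1,000/well and pre-cultured 4 h.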
LASV entry inh = inhibitors of Lassa virus binding or cell entry. Lassa virus pseudotype entry inhibition, cell reporter. 300,000 tested, 1.2% active. AID 540256. Potency, µM (highest dose often 37.9 µM), for the others: at the top dose activity change, negative = inhibition, most hits filed as inhibitors; calls by dose curve; tested in HEK293 cells; note: potency is the fitted concentration of half-maximal effect; nearly all actives have a fitted effect of over 50% in size
Pf growth 96h = P. falciparum growth inhibition at 96 hour, primary screen for plastid delayed-death inhibitors; P. falciparum luciferase reporter growth, 96 h; Potency, µM (top dose mostly 28.7 µM), without a hit: at the top dose activity change, negative = inhibition, usual class: inhibitors; 320,000 tested, 6.9% active; AID 504834; note: potency is the fitted concentration of half-maximal effect
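Infected RBCs, 2% Hct / 0.05% parasitemia final; luciferase-reporter P. falciparum; cpd 96 h, 37 C, 5% CO2; luciferase detection reagent; luminescence.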
Pf growth 48h = P. falciparum growth inhibition at 48 hours (one generation). P. falciparum luciferase growth in erythrocytes, 48 h. 310,000 tested, 5.9% active. Potency, µM (highest dose often 28.7 µM), for the others: at the highest dose activity change, negative = inhibition, most hits filed as inhibitors; note: potency is the fitted concentration of half-maximal effect
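First compound was added to culture medium, then infected red cells at 0.1% parasitemia and 2% hematocrit (final). After incubation at 37 C under 5% CO2, luciferase detection reagent was dispensed and light output recorded.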
The depositor's hits bear a star; i = inactive; ? = inconclusive; . = no result given; [ ] = dose if it differs, or a comment. A selection: hits, their analogues and other compounds. The true share with any hit is near 14%. Unless noted, calls come from the whole dose curve; as a rule, active = well fitted inhibition curve with a large enough effect; inconclusive = small, poorly fitted or top-dose-only effect, or another doubt; inactive = no such curve, though single readings can be large or run the other way. % is set by controls: 0 for no effect and ±100 for the full control effect.

SMILES	MARV entry inh	HCMV inh	HCV inhibitor	LASV entry inh	Pf growth 96h	Pf growth 48h
COc1cc(OC)c(N(C)C(=O)Nc2cn(CC(C)C)c(=O)c3ccccc23)cc1Cl	.	-20	.	19%[46.1 µM]	.	.
CCOc1ccc(OCc2ccc(C(=O)O)o2)cc1	?	30	2%	?	?	182%
Cc1ccc2cc(CN(Cc3ccco3)C(=O)NC3CCCCC3)c(=O)[nH]c2c1C	?	-21	?	-21%	-14%	12µM*
COc1ccc2c(c1)nc1n2CN(CC2CCCO2)CN1Cc1ccccc1 (stereo not drawn)	.	.	.	.	12µM*	9.3µM*
CC(C)(C)n1nnnc1C(c1ccc(Cl)cc1)N1CCCc2ccccc21 (stereo not drawn)	?	8	26%	11%	33%	2.3µM*
O=C(COc1cccc(F)c1)NNC(=O)Cc1ccc(Br)cc1	.	-18	5%	.	31%	3%
CCOC(=O)CNC(=O)c1cc2c(=O)n(CC)c3ccccc3c2s1	-3%[46.1 µM]	9	.	23%[46.1 µM]	.	.
O=C(NCc1cccnc1)c1ccc(-c2ccc(Cl)cc2)o1	.	-2	?	.	0%	-15%
COc1ccc(C2=NN(C(=O)c3ccncc3)C(c3ccccc3O)C2)cc1 (stereo not drawn)	?	-39	1%	.	?	?
COc1cc(N/N=C/c2ccc(N(C)C)cc2)ncn1	.	70	4%	.	?	69%
O=C(OCc1cccc(C(F)(F)F)c1)c1cc([N+](=O)[O-])ccc1N1CCOCC1	-22%	-31	?	0%	?	?
Cc1ccc(Cl)cc1-n1c(SCC(=O)NCCC2=CCCCC2)nc2n[nH]c(C)c2c1=N	.	0	?	.	?	?
O=C(O)Cc1ccc2c(c1)Cc1cccnc1O2	.	-10	.	.	.	.
Cc1nc2c(C(=O)N3CCOCC3)cnn2c(C)c1Cc1ccc(Cl)cc1	-2%	-32	14%	-11%	?	3%
COc1ccc(Cl)cc1-c1ccc2c(c1)COCC(=O)N2C	.	0	.	.	.	.
Cc1ccc(-c2nc(C(=O)NCC3CCCO3)cc3c2[nH]c2ccccc23)cc1 (stereo not drawn)	.	-95*	?	.	?	7.4µM*
Cc1nc2ccc(C(=O)N3c4ccccc4N=C(c4ccc(C(F)(F)F)cc4)C3C(=O)NC(C)(C)C)cc2[nH]1 (stereo not drawn)	.	-25	.	.	.	.
CCCCCCc1c(C)nc(-n2[nH]c(C)c(CCO)c2=O)[nH]c1=O	?	-20	-21%	-5%	9.3µM*	?
CN1CCN(C(=O)c2ccc(N(Cc3ccc(Cl)cc3)S(C)(=O)=O)cc2)CC1	1%	-15	3%	2%	?	2%
Cc1nn(C)c(Cl)c1NC(=O)OCc1ccc(Cl)cc1Cl	?	-96*	10µM*	-25%	28%	8%
Cn1c(C(=O)NCc2cccs2)cc2oc3ccccc3c21	0.45µM*	-80*	?	0.5µM*	.	59%
COCC(C)NC(=O)CSc1ncnc2sc(-c3ccccc3)cc12 (stereo not drawn)	-29%	-2	?	-1%	-12%	7%
Cc1cc(-c2nnc(SCCC(=O)Nc3ccccc3)o2)no1	-18%	-85*	-12%	-5%	?	-15%
Cc1cc(C)cc(NC(=O)Nc2cc(-c3ccccc3)nn2C)c1	22%[46.1 µM]	-69*	1%	4%[46.1 µM]	1%	1%
COC(=O)c1sc(N)c(C(=O)OC)c1CSc1nnc(-c2ccccc2Cl)n1C	-33%	-20	?	22%	?	?
SMILES	MARV entry inh	HCMV inh	HCV inhibitor	LASV entry inh	Pf growth 96h	Pf growth 48h
C[C@]12CC[C@H]3[C@@H](CC[C@]4(O)C[C@@H](O)CC[C@]34C=O)[C@@]1(O)CC[C@@H]2C1=CC(=O)OC1	.	-99*	0.56µM*	.	-10%	17%
Cc1ccc(C(=O)N(Cc2nc(-c3ccc(C)cc3)no2)C(C)C)cc1	.	6	-11%	.	?	.
CCc1nc(CN2CCN(c3ccc(C(F)(F)F)cn3)CC2)c(C)[nH]1	.	-20	10µM*	.	27%	-8%
Cc1c(C)n(Cc2ccccc2)c2ccc(C(=O)NCCc3ccccc3Cl)cc12	.	0	.	-7%[46.1 µM]	.	.
COc1ccc(-c2cc(=O)oc3cc(O)ccc23)cc1	-30%[46.1 µM]	-96*	-2%	?	16%	32%
O=C1CC2(CCCCC2)Oc2ccc(F)cc21	.	-6	8%	.	.	.
COc1ccc(OC)c(NC(=O)C2(C)CCN2CCc2ccccc2)c1 (stereo not drawn)	.	-5	.	.	.	.
O=C(O)c1cccc(C(=O)O)c1S(=O)Cc1ccccc1 (stereo not drawn)	.	-66*	.	.	.	.
COC(=O)c1c(C)oc2ccc(N(C(C)=O)S(=O)(=O)c3ccccc3)cc12	?	-35	?	?	13%	-23%
C=CCn1c(-c2ccc(Cl)cc2)cnc1SC(C)C(=O)NC(N)=O (stereo not drawn)	-8%[46.1 µM]	-74*	?	-5%	?	8%
CN(C)Cc1c(O)ccc2oc(Cc3ccccc3)cc12	?	3	?	-17%	15%	0.41µM*
COc1ccc(C#Cc2c(-c3ccccc3)n(C)c3ccccc23)cc1	.	0	?	.	.	.
Cc1ccc(NC(=O)C2CCN(c3ncnc4c3nc3n4CCCCC3)CC2)nc1	.	-91*	13µM*	.	61%	-12%
CCc1ccc2[nH]c(=O)c(CN(Cc3ccc4c(c3)OCO4)Cc3nnnn3C3CCCC3)cc2c1	?	-4	?	8.2µM*	1%	?
C=CCN1C(=Nc2cccnc2)SCC1(O)c1ccc(C)cc1 (stereo not drawn)	.	.	.	.	16%	3.3µM*
C#CC(=O)N(c1cccc(OC)c1)C(C(=O)NC1CCCC1)c1cccs1 (stereo not drawn)	2.9µM*	-101*	0.56µM*	?	?	31%
CCOC(=O)C1=CCN(S(=O)(=O)c2ccc(C)cc2)C1c1ccccc1F (stereo not drawn)	.	-33	.	.	.	.
C=CS(=O)(=O)N(C(=C)C(=O)OC)S(C)(=O)=O	.	-81*	.	.	.	.
O=C(Nc1ccccc1)c1ccc(-c2ccc([N+](=O)[O-])cc2)o1	15%[46.1 µM]	-66*	-15%	-9%	37%	?
O=C(CSc1n[nH]c(-c2ccccc2Cl)n1)NCCc1ccccc1	.	4	.	-20%[46.1 µM]	.	.
COC(=O)CCCC1=CC2=C(c3ccccc3)C(=O)C(C)(OC(=O)C3CCCC3)C(=O)C2=CN1Cc1ccco1 (stereo not drawn)	?	8	3%	.	12µM*	?

Bioassay records deposited in PubChem by National Center for Advancing Translational Sciences (NCATS).
